Consider 48 compounds from PubChem BioAssay AID1490 (National Center for Advancing Translational Sciences (NCATS), 2009).

Each structure is given as a SMILES string. In all, about 310,000 compounds went through this assay and about 11,000 (3.5%) were called active. About 4% were inconclusive and are not listed. The list comes from a sample in which actives are over-represented; it also holds similar structures and randomly drawn compounds. A number with no mark means an inactive call. The call rests on the fitted dose curve; in most records, active means well fitted inhibition curve with a large enough effect; inconclusive means small, poorly fitted or top-dose-only effect, or another doubt; inactive means no such curve, though single readings can be large or run the other way.
Potency means the concentration at half of the fitted maximal effect.

The experiment concerns the target 4'-phosphopantetheinyl transferase ffp (Bacillus subtilis) (UniProt Q9F4F7). Put plainly: qHTS Assay for Inhibitors of Bacillus subtilis Sfp phosphopantetheinyl transferase (PPTase).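 Further: the enzyme is Sfp with the accession as filed and its product quenches rhodamine fluorescence.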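 On largest response in the series, negative = inhibition: 0% = enzyme reaction without inhibitor and -100% = no enzyme wells.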 Conditions: Biochemical Sfp PPTase activity. In a few lines: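 Sfp 15 nM + cpd, 15 min RT; start w/ rhodamine-CoA 5 uM, BHQ-2-YbbR 12.5 uM (final); 50 mM Hepes pH 7.6, 10 mM MgCl2, 0.01% NP-40, 0.01% BSA; read 525/598 nm at 0 and 30 min.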
(Quantitative high-throughput screening tests each substance at several concentrations.)
For the compound `COC(=O)c1ccc(OCC(=O)NC(C)(C)C)cc1`, the largest response in the series, negative = inhibition is -10.7%. Consider `CCOC(=O)c1cc2n(c1N)-c1ccccc1C2=O`, for which the Potency was 8.91 µM (active).

Regarding `COc1ccc(C(=O)O/N=C(\N)Cc2ccc(Cl)cc2Cl)cc1OC`, the largest response in the series, negative = inhibition was 0.628%.

As to `O=C(Nc1cccc2ncccc12)C(Cl)(Cl)Cl`, the largest response in the series, negative = inhibition is 5.72%. On the same count and under the same terms, then `O=C(Nc1ccccc1)Nc1ccc(C(F)(F)F)cn1`, with 11.2%; and `CCCCCCCC/C=C\CCCCCCCC(=O)NCC(=O)O`, with 8.62%. Regarding `CC(C)c1ccc(-c2nn[nH]n2)cc1`, the largest response in the series, negative = inhibition is 21.7%. Take `O=c1cc(-c2ccc(O)cc2)oc2c([C@@H]3O[C@H](CO)[C@@H](O)[C@H](O)[C@H]3O)c(O)cc(O)c12`: the largest response in the series, negative = inhibition was -2.52%. On to `Cc1cc(-c2cccs2)nc(-n2cccc2)n1`, for which the largest response in the series, negative = inhibition is 1.03%. Regarding `Cc1ccsc1-c1cc(C(=O)O)c2c(ccc3ccccc32)n1`, the largest response in the series, negative = inhibition is 5.93%. For the compound `Cc1nc(COc2cc3oc(=O)cc(C)c3cc2Cl)cs1`, the largest response in the series, negative = inhibition is -11.1%.

Consider `O=C(NC(=S)Nc1ccc2oc(=O)ccc2c1)c1ccc(-c2cccc(Cl)c2Cl)o1`, for which the Potency was 79.4 µM (active). For the compound `Cc1ccc(F)c(NC(=O)CCOc2ccccc2C)c1`, the largest response in the series, negative = inhibition is -1.65%.

For `CN(C(=O)CCN1C(=O)/C(=C/c2ccccc2F)SC1=S)C1CCS(=O)(=O)C1` (stereo not drawn), the largest response in the series, negative = inhibition was 1.57%. `C/C=C\C=C\C(=O)N1CC2(CC(c3cccc(NC(=O)/C(C)=C\C)c3)=NO2)C[C@H]1C(N)=O` (stereo partly drawn): the Potency is 15.8 µM (active). With `CC/C=C/C(=O)N1CC2(CC(c3cccc(NC(=O)CC)c3)=NO2)C[C@H]1C(N)=O` (stereo partly drawn), the largest response in the series, negative = inhibition is -8.44%. In the case of `COC(=O)C(C(=O)OC)[C@@H]1CCCC(=O)C1`, the largest response in the series, negative = inhibition was -0.107%. As to `CN(C)CCNc1ccc(-c2n[nH]c(=O)c3ccccc23)cc1[N+](=O)[O-]`, the largest response in the series, negative = inhibition is 16.7%. Take `Cc1cccc(NC(=O)C2CCCN(C(=O)NCc3ccccc3)C2)c1C` (stereo not drawn): the largest response in the series, negative = inhibition was 5.34%. Same read-out and setting: then `CCOc1ccc(-n2c(SCC(N)=O)nnc2-c2ccco2)cc1`, with 27.1%; and `COc1ccc(CNC(=O)C2CCN(S(=O)(=O)c3ccc(SC)cc3)CC2)cc1`, with 8.97%. Consider `CCOC(=O)c1c(NC(=O)Cn2nc(C(F)(F)F)cc2C)sc2c1CCC2`, for which the largest response in the series, negative = inhibition is -2.66%. On the same count and under the same terms, then `Cn1cc(-c2nc3cnc(N4CCNCC4)nc3n(CCC#N)c2=O)c2ccccc21`, with -19.5%; and `Cc1ccc(NC2CCCN(C(=O)CCc3cn[nH]c3)C2)cc1C` (stereo not drawn), with 7.06%; and `O=C(c1ccco1)N1CCN(C(=O)c2cc(-c3ccccc3F)no2)CC1`, with 1.68%. For `CN1CCN(S(=O)(=O)c2ccc(NC(=S)NC(=O)C3CC3)cc2)CC1`, the largest response in the series, negative = inhibition is 22.5%. For `CCNc1nc(-c2cc3ccccc3o2)cs1`, the largest response in the series, negative = inhibition is -14.8%. Turning to `NNC(=O)c1oc2nc(-c3ccccc3)cc(-c3ccco3)c2c1N`, the largest response in the series, negative = inhibition was -13.3%.

As to `Cc1ccc(S(=O)(=O)NCc2ccc(C(=O)NC3CCC(C)CC3)cc2)cc1` (stereo not drawn), the largest response in the series, negative = inhibition was 17%. Turning to `CCOC(=O)C1(Cc2cccc(OC)c2)CCN(Cc2csc(C(C)=O)c2)CC1`, the largest response in the series, negative = inhibition is 5.75%. With `O=C(COC(=O)c1cccs1)Nc1ccccc1Cl`, the largest response in the series, negative = inhibition was 3.72%. Take `CCOC(=O)N1CCN(C(=O)C(=O)Nc2sc3c(c2C#N)CC(C)(C)OC3)CC1`: the largest response in the series, negative = inhibition was -14.6%. On the same count and under the same terms, then `Nc1nnnn1/N=C/c1cccc(Br)c1`, with 2.63%; and `COc1ccccc1NC(=O)[C@H](COCc1ccccc1)NC(=O)OC(C)(C)C`, with 14.9%. As to `CCN(CC)C(=O)c1sc2nc(-c3ccccc3)ccc2c1N`, the Potency was 20 µM (active). For the compound `O=S(=O)(Nc1ccc2cn[nH]c2c1)c1ccccc1`, the largest response in the series, negative = inhibition was 14.6%. As to `Cn1c(=O)c([N+](=O)[O-])c(Oc2ccccc2)c2ccccc21`, the Potency is 20 µM (active). As to `C=CCNc1nnc(C)c2ccccc12`, the largest response in the series, negative = inhibition was 4.78%. Regarding `Cc1c(C=O)c2ccccc2n1CCOc1ccccc1`, the largest response in the series, negative = inhibition was -1.13%. For `CCN1CCN(c2sc(S(C)(=O)=O)nc2S(=O)(=O)c2ccc(Cl)cc2)CC1`, the largest response in the series, negative = inhibition is 14.2%. `CC(=O)N1CCCc2cc(S(=O)(=O)N3CCCC(C(=O)N4CCN(c5cccc(Cl)c5)CC4)C3)ccc21` (stereo not drawn): the largest response in the series, negative = inhibition is -7.31%. Turning to `O=C(CSc1nc2ccccc2o1)N/N=C/c1ccccc1C(=O)O`, the Potency is 44.7 µM (active). As to `Cc1ccc(-c2nn(-c3ccccc3)cc2/C=C2\SC(=S)N(CCCCCC(=O)O)C2=O)o1`, the Potency is 39.8 µM (active). Consider `Cc1ccn2c(=O)c(C(=O)NCCC3=CCCCC3)c(O)nc2c1`, for which the largest response in the series, negative = inhibition is -5.56%.

`CNS(=O)(=O)c1ccc(NC(=O)Nc2ccc3c(c2)OCO3)cc1`: the largest response in the series, negative = inhibition was -9.71%. Regarding `COc1ccc(-c2nnc3ccc(SCc4ccccc4)nn23)cc1`, the largest response in the series, negative = inhibition is -4.23%. For the compound `CCCCCCCCCCOC(=O)Cn1c(COc2cccc(OC)c2)[n+](C)c2ccccc21`, the Potency was 44.7 µM (active). `Cc1[nH][nH]c(=O)c1C(c1ccc(-c2ccc(Cl)cc2)o1)c1c(C)[nH][nH]c1=O`: the Potency was 39.8 µM (active).
